Common to all, as to experiment: peptide microarray binding signal (635 nm), min-max normalized on array (fraction of array maximum); higher = stronger binding
Holding throughout (details): peptide region: H3 30-42

The target of test [1] is T1, HaloTag-ATRX ADD domain (163-292).
T1 chain: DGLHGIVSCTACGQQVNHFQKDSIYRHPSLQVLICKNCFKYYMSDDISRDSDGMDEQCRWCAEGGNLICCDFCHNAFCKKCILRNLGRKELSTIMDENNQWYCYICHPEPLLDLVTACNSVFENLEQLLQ
The essentials:
(§1)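 An Axon GenePix 4000B scanned the arrays at 635 nm for signal and at 532 nm to catch misprints. Those arrays held histone 13-mer peptide–cellulose conjugates printed in triplicate on nitrocellulose with a Cy3 tracer, blocked overnight at 4°C and probed for 1 h at 4°C with biotin-labelled HaloTag reader fusions (10 nM to 1 μM) plus streptavidin-Alexa Fluor 647 or with rabbit histone antibodies (1:10,000 to 1:2,000) plus anti-rabbit Alexa 647. Each binding signal is a triplicate-spot mean intensity, scaled min-max within its library.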

Test [2] has as its target HaloTag-ING2 PHD (mouse Ing2 200-280). The essentials:
as §1

Test [3] deals with anti-H3K4me3 antibody ab8580. The method, boiled down:
as §1

The target in test [4] is anti-H3K9me3 antibody ab8898. The method, boiled down: as §1
[5] abbreviates: peptide modifications: H3K36me2 H3K37me3, binder concentration: 1:2,000 dilution.
The mark [6] stands for this setting: peptide modifications: H3K36me2 H3K37me3, binder concentration: 1:10,000 dilution.
[7] abbreviates: peptide modifications: H3K36me1 H3K37me2, binder concentration: 1:2,000 dilution.
Where [8] appears, read: peptide modifications: H3K36me1 H3K37me2, binder concentration: 1:10,000 dilution.
The mark [9] stands for this setting: peptide modifications: H3K36ac H3K37ac, binder concentration: 1:2,000 dilution.
[10] abbreviates: peptide modifications: H3K36ac H3K37ac, binder concentration: 1:10,000 dilution.
[11] abbreviates: peptide modifications: H3K36me1 H3K37me3, binder concentration: 1:2,000 dilution.
Setting [12] is: peptide modifications: H3K36me1 H3K37me3, binder concentration: 1:10,000 dilution.
The mark [13] stands for this setting: peptide modifications: H3K36me2 H3K37me1, binder concentration: 1:2,000 dilution.
Where [14] appears, read: peptide modifications: H3K36me2 H3K37me1, binder concentration: 1:10,000 dilution.
Where [15] appears, read: peptide modifications: H3K36me2, binder concentration: 1:2,000 dilution.
[16] abbreviates: peptide modifications: H3K36me2, binder concentration: 1:10,000 dilution.
Setting [17] is: peptide modifications: H3K36ac, binder concentration: 1:2,000 dilution.
[18] abbreviates: peptide modifications: H3K36ac, binder concentration: 1:10,000 dilution.
[19] abbreviates: peptide modifications: H3K36me3, binder concentration: 1:2,000 dilution.
The mark [20] stands for this setting: peptide modifications: H3K36me3, binder concentration: 1:10,000 dilution.
Where [21] appears, read: peptide modifications: H3K36me1, binder concentration: 1:2,000 dilution.
Setting [22] is: peptide modifications: H3K36me1, binder concentration: 1:10,000 dilution.
Setting [23] is: peptide modifications: H3K36me2 H3K37ac, binder concentration: 1:2,000 dilution.
Setting [24] is: peptide modifications: H3K36me2 H3K37ac, binder concentration: 1:10,000 dilution.

The values below come from the supplement of paper PMC4022240.

± gives the standard deviation.

Regarding PATGGVKKPHRYR [H3 30-42 P A T G G V Kme2 Kme3 P H R Y R], the “peptide microarray binding signal” value was 0.00266 ± 7.1e-05 in test [1] (peptide modifications: H3K36me2 H3K37me3, binder concentration: 50 nM); 0.00343 ± 0.00019 in test [1] (peptide modifications: H3K36me2 H3K37me3, binder concentration: 500 nM); 0.00298 ± 6.6e-05 in test [2] (peptide modifications: H3K36me2 H3K37me3, binder concentration: 10 nM); 0.00454 ± 0.00042 in test [2] (peptide modifications: H3K36me2 H3K37me3, binder concentration: 100 nM); 0.0016 ± 0.00015 in test [3] (setting [5]); 0.00126 ± 3.7e-05 in test [3] (setting [6]). Further, the “peptide microarray binding signal” value in test [4] (setting [5]) amounted to 0.00429 ± 0.0012; in test [4] (setting [6]) it was 0.00133 ± 4e-05.

Regarding PATGGVKKPHRYR [H3 30-42 P A T G G V Kme Kme2 P H R Y R], the “peptide microarray binding signal” value in test [1] (peptide modifications: H3K36me1 H3K37me2, binder concentration: 50 nM) came out at 0.00241 ± 8.1e-05; in test [1] (peptide modifications: H3K36me1 H3K37me2, binder concentration: 500 nM) it was 0.00529 ± 0.00037; in test [2] (peptide modifications: H3K36me1 H3K37me2, binder concentration: 10 nM) it was 0.00442 ± 0.00037; in test [2] (peptide modifications: H3K36me1 H3K37me2, binder concentration: 100 nM) it was 0.00709 ± 0.0016; in test [3] (setting [7]) it was 0.000245 ± 5.2e-06; in test [3] (setting [8]) it was 0.000571 ± 1.1e-05. Further, the “peptide microarray binding signal” value is 0.00337 ± 0.0001 in test [4] (setting [7]) and 0.000865 ± 2.4e-05 in test [4] (setting [8]).

As to PATGGVKKPHRYR [H3 30-42 P A T G G V Kac Kac P H R Y R], the “peptide microarray binding signal” value is 0.00357 ± 6.3e-05 in test [1] (peptide modifications: H3K36ac H3K37ac, binder concentration: 50 nM); 0.00462 ± 8.3e-05 in test [1] (peptide modifications: H3K36ac H3K37ac, binder concentration: 500 nM); 0.00489 ± 0.00017 in test [2] (peptide modifications: H3K36ac H3K37ac, binder concentration: 10 nM); 0.00539 ± 0.00019 in test [2] (peptide modifications: H3K36ac H3K37ac, binder concentration: 100 nM); 0.00264 ± 0.00042 in test [3] (setting [9]); 0.003024 ± 2.6e-05 in test [3] (setting [10]). For the same molecule, the “peptide microarray binding signal” value was determined as 0.00427 ± 0.00042 in test [4] (setting [9]) and 0.00271 ± 0.00018 in test [4] (setting [10]).

Turning to PATGGVKKPHRYR [H3 30-42 P A T G G V Kme Kme3 P H R Y R], the “peptide microarray binding signal” value in test [1] (peptide modifications: H3K36me1 H3K37me3, binder concentration: 50 nM) is 0.00135 ± 1.7e-05; in test [1] (peptide modifications: H3K36me1 H3K37me3, binder concentration: 500 nM) it was 0.00229 ± 8.8e-05; in test [2] (peptide modifications: H3K36me1 H3K37me3, binder concentration: 10 nM), 0.00203 ± 8.9e-05; in test [2] (peptide modifications: H3K36me1 H3K37me3, binder concentration: 100 nM), 0.00191 ± 0.00013; in test [3] (setting [11]) it was 0.000359 ± 2.1e-05; in test [3] (setting [12]), 0.000514 ± 1.1e-05. The “peptide microarray binding signal” value in test [4] (setting [11]) was found to be 0.0008 ± 8.7e-05; in test [4] (setting [12]), 0.000807 ± 1.5e-05.

Consider PATGGVKKPHRYR [H3 30-42 P A T G G V Kme2 Kme P H R Y R], for which the “peptide microarray binding signal” value is 0.00476 ± 8.1e-05 in test [1] (peptide modifications: H3K36me2 H3K37me1, binder concentration: 50 nM); 0.0141 ± 0.0045 in test [1] (peptide modifications: H3K36me2 H3K37me1, binder concentration: 500 nM); 0.00913 ± 0.0015 in test [2] (peptide modifications: H3K36me2 H3K37me1, binder concentration: 10 nM); 0.00376 ± 0.0011 in test [2] (peptide modifications: H3K36me2 H3K37me1, binder concentration: 100 nM); 0.000774 ± 0.00022 in test [3] (setting [13]); 0.00622 ± 0.002 in test [3] (setting [14]). For the same molecule, the “peptide microarray binding signal” value was found to be 0.00214 ± 0.00062 in test [4] (setting [13]) and 0.00208 ± 0.00019 in test [4] (setting [14]).

For PATGGVKKPHRYR [H3 30-42 P A T G G V Kme2 K P H R Y R], the “peptide microarray binding signal” value in test [1] (peptide modifications: H3K36me2, binder concentration: 50 nM) came to 0.00417 ± 0.0002; in test [1] (peptide modifications: H3K36me2, binder concentration: 500 nM), 0.00919 ± 0.00057; in test [2] (peptide modifications: H3K36me2, binder concentration: 10 nM), 0.0135 ± 0.0016; in test [2] (peptide modifications: H3K36me2, binder concentration: 100 nM), 0.0203 ± 0.0023; in test [3] (setting [15]) it was 0.0031 ± 0.00053; in test [3] (setting [16]) it was 0.00377 ± 0.00013. The results for the “peptide microarray binding signal” value in test [4] (setting [15]) and in test [4] (setting [16]) were 0.00305 ± 0.00012 and 0.00271 ± 7.1e-05, respectively.

With PATGGVKKPHRYR [H3 30-42 P A T G G V Kac K P H R Y R], the “peptide microarray binding signal” value was 0.0068 ± 0.00033 in test [1] (peptide modifications: H3K36ac, binder concentration: 50 nM); 0.0116 ± 0.0019 in test [1] (peptide modifications: H3K36ac, binder concentration: 500 nM); 0.0378 ± 0.0029 in test [2] (peptide modifications: H3K36ac, binder concentration: 10 nM); 0.0552 ± 0.0035 in test [2] (peptide modifications: H3K36ac, binder concentration: 100 nM); 0.0364 ± 0.0021 in test [3] (setting [17]); 0.0246 ± 0.0028 in test [3] (setting [18]). Besides, the “peptide microarray binding signal” value in test [4] (setting [17]) was found to be 0.025 ± 0.0016; in test [4] (setting [18]), 0.00963 ± 0.00018.

Turning to PATGGVKKPHRYR [H3 30-42 P A T G G V Kme3 K P H R Y R], the “peptide microarray binding signal” value came out at 0.00574 ± 0.00018 in test [1] (peptide modifications: H3K36me3, binder concentration: 50 nM); 0.007429 ± 7.1e-05 in test [1] (peptide modifications: H3K36me3, binder concentration: 500 nM); 0.0195 ± 0.00025 in test [2] (peptide modifications: H3K36me3, binder concentration: 10 nM); 0.02445 ± 0.00017 in test [2] (peptide modifications: H3K36me3, binder concentration: 100 nM); 0.00383 ± 0.00027 in test [3] (setting [19]); 0.00468 ± 0.00012 in test [3] (setting [20]). Also, the “peptide microarray binding signal” value in test [4] (setting [19]) turned out to be 0.0031 ± 0.00028; in test [4] (setting [20]), 0.00219.

On to PATGGVKKPHRYR [H3 30-42 P A T G G V Kme K P H R Y R], for which the “peptide microarray binding signal” value in test [1] (peptide modifications: H3K36me1, binder concentration: 50 nM) turned out to be 0.0102 ± 0.00043; in test [1] (peptide modifications: H3K36me1, binder concentration: 500 nM), 0.015 ± 0.0004; in test [2] (peptide modifications: H3K36me1, binder concentration: 10 nM), 0.0184 ± 0.00087; in test [2] (peptide modifications: H3K36me1, binder concentration: 100 nM), 0.0275 ± 0.0015; in test [3] (setting [21]), 0.00478 ± 0.00043; in test [3] (setting [22]), 0.00474 ± 0.00045. Moreover, the “peptide microarray binding signal” value turned out to be 0.00237 ± 7.4e-05 in test [4] (setting [21]) and 0.00277 ± 4.8e-05 in test [4] (setting [22]).

PATGGVKKPHRYR [H3 30-42 P A T G G V Kme2 Kac P H R Y R]: the “peptide microarray binding signal” value in test [1] (peptide modifications: H3K36me2 H3K37ac, binder concentration: 50 nM) stood at 0.00094 ± 1.9e-05; in test [1] (peptide modifications: H3K36me2 H3K37ac, binder concentration: 500 nM), 0.000857 ± 1.5e-05; in test [2] (peptide modifications: H3K36me2 H3K37ac, binder concentration: 10 nM), 0.0544 ± 0.07; in test [2] (peptide modifications: H3K36me2 H3K37ac, binder concentration: 100 nM), 0.00354 ± 0.00098; in test [3] (setting [23]), 0.000529 ± 1.4e-05; in test [3] (setting [24]), 0.000685 ± 4.7e-05. For the same molecule, the “peptide microarray binding signal” value in test [4] (setting [23]) amounted to 0.000438 ± 1.5e-05; in test [4] (setting [24]) it was 0.000461 ± 8.7e-06.
